One may read the inhibition as the drop in the measured response relative to a control, in per cent.

Each structure is given as a SMILES string. Several values for one entry are separate records, joined by “and”; a condition that tells them apart may be missing. Identical values can stand only once.

This test relates to Platelet-derived growth factor receptor alpha (Homo sapiens), P16234 [V561D]. Particulars: at 0.1 µM.
Chain of Platelet-derived growth factor receptor alpha (Homo sapiens), P16234 [V561D] (P16234 whole entry V561D): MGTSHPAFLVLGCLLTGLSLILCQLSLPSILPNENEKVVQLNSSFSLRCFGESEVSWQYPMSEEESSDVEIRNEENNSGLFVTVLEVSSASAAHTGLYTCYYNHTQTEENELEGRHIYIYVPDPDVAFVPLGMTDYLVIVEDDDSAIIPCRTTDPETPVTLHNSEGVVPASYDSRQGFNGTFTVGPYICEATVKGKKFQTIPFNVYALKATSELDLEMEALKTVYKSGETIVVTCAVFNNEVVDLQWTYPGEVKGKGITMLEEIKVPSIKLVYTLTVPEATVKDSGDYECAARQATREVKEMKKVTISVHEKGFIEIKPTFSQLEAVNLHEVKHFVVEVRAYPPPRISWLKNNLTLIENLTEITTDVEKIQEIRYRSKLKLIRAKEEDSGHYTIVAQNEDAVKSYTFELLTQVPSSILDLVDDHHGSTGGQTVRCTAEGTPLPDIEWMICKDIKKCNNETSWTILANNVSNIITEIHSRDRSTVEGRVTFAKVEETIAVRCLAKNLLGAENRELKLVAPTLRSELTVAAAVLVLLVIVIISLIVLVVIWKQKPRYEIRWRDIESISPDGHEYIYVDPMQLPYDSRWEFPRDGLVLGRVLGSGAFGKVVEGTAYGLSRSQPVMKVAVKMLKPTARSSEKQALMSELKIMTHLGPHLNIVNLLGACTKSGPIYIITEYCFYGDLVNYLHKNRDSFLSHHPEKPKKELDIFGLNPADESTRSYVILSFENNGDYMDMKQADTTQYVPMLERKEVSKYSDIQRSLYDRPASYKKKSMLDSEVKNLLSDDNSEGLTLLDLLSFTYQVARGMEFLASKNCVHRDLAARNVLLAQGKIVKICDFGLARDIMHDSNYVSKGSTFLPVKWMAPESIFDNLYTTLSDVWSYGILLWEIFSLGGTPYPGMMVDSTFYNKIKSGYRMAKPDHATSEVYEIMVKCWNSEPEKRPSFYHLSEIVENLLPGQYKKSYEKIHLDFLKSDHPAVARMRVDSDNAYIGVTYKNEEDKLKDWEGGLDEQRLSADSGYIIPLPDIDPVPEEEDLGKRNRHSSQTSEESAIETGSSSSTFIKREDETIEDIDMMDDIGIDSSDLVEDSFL
For `COc1ccc(Nc2ncc(-c3ccccc3)o2)cc1OC`, the inhibition amounted to 48.8%.

For the molecule `CCS(=O)(=O)c1ccc(OC)c(Nc2ncc(-c3cccc(C(C)=O)c3)o2)c1`, the inhibition stood at 22.1%.

For `CS(=O)(=O)Nc1ccc(-c2ccc3c(NC(=O)C4CC4)n[nH]c3c2)cc1`, the inhibition came out at 5.95%.

Turning to `CS(=O)(=O)CCNCc1ccoc1-c1ccc2ncnc(Nc3ccc(OCc4ccccc4)cc3)c2c1`, the inhibition turned out to be 1.67%.

Turning to `NS(=O)(=O)c1ccc(N/N=C2\C(=O)Nc3ccc(C(=O)NCc4ccncc4)cc32)cc1`, the inhibition was found to be 15.6%.

Turning to `CN1CCC(C(=O)Nc2n[nH]c3nc(-c4ccc(O)cc4)c(Br)cc23)CC1`, the inhibition was 5.98% and 2.37%.

Turning to `CN1CCN(Cc2ccc(-c3cc4ncnc(Nc5ccc(OCc6cccc(F)c6)c(Cl)c5)c4s3)o2)CC1`, the inhibition is 5.61% and 3.37%.

Turning to `COc1cc2c(cc1Nc1nc(Nc3cccc(F)c3C(N)=O)c3cc[nH]c3n1)N(C(=O)CN1CCN(C(C)C)CC1)CC2`, the inhibition was -0.47%.

Turning to `COc1cccc(-n2ncc3c(N/N=C/c4ccc(C(=O)NCCN(C)C)cc4)ncnc32)c1`, the inhibition is 44%.

Turning to `CN(c1ccc(NC(=O)NCCN2CCOCC2)cc1)c1ccnc(Nc2ccc(CS(C)(=O)=O)cc2)n1`, the inhibition was 61.6%.

For `Cc1nnc(-c2cccc(-c3ccc(C(=O)NCC4CC4)cc3)c2)o1`, the inhibition is 4.66%.

On to `Cc1cc(O)cc(C)c1/C=C/c1cncc(C(N)=O)c1`, for which the inhibition is 21%.

In the case of `FC(F)(F)CNc1nccc(-c2cnn3ncccc23)n1`, the inhibition was found to be 0.59%.

For `NC(=O)c1ccc2c(-c3ccnc(NCCCO)n3)c(-c3ccc(F)cc3)nn2c1`, the inhibition came out at 4.18%.

Regarding `COc1ccc2ncn(-c3cc(O[C@H](C)c4ccccc4C(F)(F)F)c(C(N)=O)s3)c2c1`, the inhibition is 5.47%.

Consider `COc1cc(Nc2ncc(-c3ccccc3)o2)cc(OC)c1`, for which the inhibition turned out to be 38.5%.

Regarding `Fc1ccc(Nc2nccc(-c3c(-c4ccc(C(F)(F)F)cc4)nn4ncccc34)n2)cc1F`, the inhibition was 3.46%.

Regarding `COc1cc(N2CCN(C(C)C)CC2)ccc1Nc1nc(Nc2cccc(F)c2C(=O)O)c2cc[nH]c2n1`, the inhibition came to 5.91%.

With `CC1(C)CC(n2cnc(-c3ccc(F)cc3)c2-c2ccnc(N)n2)CC(C)(C)N1`, the inhibition was -0.6%.

In the case of `COc1cccc(Nc2nccc(-c3cnn4ncccc34)n2)c1`, the inhibition was determined as 26.4%.

With `COc1ccc(-c2nn3ncccc3c2-c2ccnc(Nc3ccc(F)c(F)c3)n2)cc1`, the inhibition is 7.34%.

Consider `CNC(=O)c1cncc(/C=C/c2ccccc2C)c1`, for which the inhibition was 4.75%.

`Cn1c(-c2nonc2N)nc2cnccc21`: the inhibition was 1.45%.

`Nc1ncnc2occ(-c3ccc(NC(=O)Nc4cc(C(F)(F)F)ccc4F)cc3)c12`: the inhibition was 88.8% and 81.8%.

For `CCOc1ccc2c(-c3ccnc(Nc4cc(OC)cc(C(F)(F)F)c4)n3)cnn2n1`, the inhibition was found to be 6.9%.

Take `O=C1Nc2ccccc2/C1=C1\CCc2cc(O)ccc21`: the inhibition was 32.4%.

As for `O=C(O[C@H]1CN[C@H](C#Cc2cc3ncnc(Nc4ccc5c(ccn5Cc5cc(F)ccc5F)c4)c3s2)C1)N1CCOCC1`, the inhibition is 7.32%.

As to `CS(=O)(=O)CCNCc1ccc(-c2ccc3ncnc(Nc4ccc(OCc5cccc(C(F)(F)F)c5)cc4)c3c2)o1`, the inhibition was found to be 4.16%.

Regarding `N#Cc1cccc(Nc2ncc(-c3ccccc3)o2)c1`, the inhibition stood at 16.2%.

Turning to `N#Cc1ccc2c(-c3ccnc(NC4CC4)n3)c(-c3ccc(F)cc3)nn2c1`, the inhibition was determined as 1.97%.

On to `CNC(=O)c1sc(-n2cnc3cc(OC)c(OC)cc32)cc1OCc1ccccc1C(F)(F)F`, for which the inhibition is 7.81%.

These data come from ChEMBL document CHEMBL1961873, “Compounds: GSK PKIS; Assays: Nanosyn kinase panel” (2012).
